Measurements published in PubChem BioAssay AID1259415 (National Center for Advancing Translational Sciences (NCATS), 2018).
Several values for one entry are separate records, joined by “and”; a condition that tells them apart may be missing. Identical values can stand only once. In all, about 410,000 compounds went through this assay and about 18,000 (4.4%) were called active. Inconclusive results (about 7%) are left out. The sample holds actives, similar compounds and a random draw of the others, so the mix is not that of the screen. Unmarked numbers belong to inactive results. Rule as the data show it: active = activity change below about -60%; inconclusive = no clear call, values can overlap the other calls; inactive = above about -39%.

assay: qHTS Assay for inhibitors of the human cytomegalovirus (HCMV); details: HFF cells, HCMV-luciferase reporter, 72 h; at 57.5 µM; active compounds read low
How it was run: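 Cell-based, HFFs, 1000 cells/well, 16 h 37C; cpds in DMSO + HCMV-luc, MOI 1 PFU/cell; 72 h 37C; OneGlo luminescence after 5 min RT; norm. to buffer vs Salinomycin 10uM.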
% is scaled to controls: 0 for no effect and ±100 for the full control effect.

Row | Structure (SMILES) | activity change, negative = inhibition
1 | CCC(C)N1C(=O)S/C(=C/c2ccc(Sc3nc4ccccc4[nH]3)o2)C1=O (configuration not stated) | -91.5% (active)
2 | CC(C)C12CN3CC(C(C)C)(CN(C1)C3c1ccc(OCc3ccccc3)cc1)C2=O (configuration not stated) | -7.28%
3 | C=C(C)CNC(=S)N/N=C/c1ccccc1OCC(=O)O | -63.4% (active)
4 | Nn1c(SCC(=O)NC2CCCc3ccccc32)nnc1C1CC1 (configuration not stated) | 40.9%
5 | COc1ccc(S(=O)(=O)Nc2cccnc2)c(Cl)c1Cl | -8.35%
6 | CCCNC(=O)c1onc(CSc2ccc(F)cc2)c1C(=O)NC(C)C | -14.5%
7 | Cn1c(N)c(C(=O)COC(=O)COc2ccc(Cl)cc2)c(=O)n(C)c1=O | -16.9%
8 | Cc1ccc(NS(=O)(=O)c2ccc3c(c2)CC(=O)N3)cc1Cl | 7.34%
9 | CC(=O)Nc1ccc(Nc2c3ccccc3nc3ccccc23)cc1 | -99.6% (active)
10 | O=c1cc(-c2ccccc2)[nH]c2cc(F)ccc12 | -67.4% (active)
11 | COc1cc(Br)c(-c2sc(Nc3ccccc3)n[n+]2-c2ccccc2)cc1OC | 25.2%
12 | Cc1ccc(C2c3[nH]c4ccccc4c3CCN2C(=O)c2cccc(C)c2)cc1 (configuration not stated) | -22.4%
13 | O=C(Nc1ccc(CN2CCOCC2)cc1)c1cc(Cl)ccc1Cl | -13.5%
14 | COc1cc([C@H](Cc2ccccc2)NC(C)=O)oc(=O)c1 | -10.1%
15 | CCCN(CCC)S(=O)(=O)c1ccc(C(=O)Nc2sc3c(c2C(=O)OC)CCN(CC)C3)cc1 | -35.8%
16 | O=C(NCCc1ccccc1)/C(=C\c1ccc([N+](=O)[O-])cc1)NC(=O)c1ccccc1 | -102% (active)
17 | COc1cc(CNCCSc2nnnn2C)ccc1OCc1ccc(Cl)cc1Cl | -13.2%
18 | Cc1ccc(CNC(=O)CSc2c3c(nc4cc(Cl)ccc24)CCCC3)cc1 | -19.8%
19 | O=C(Nn1cc(C(=O)N2CCN(c3ccccc3F)CC2)c2ccccc2c1=O)c1cnccn1 | 43.2%
20 | CCCCC(O)(CCCC)C(=O)NN(C(=O)CCl)c1ccccc1 | -94.6% (active)
21 | CCOC(=O)C1CCN(c2ncnc3c2c(-c2ccccc2)cn3-c2ccc(C)cc2)CC1 | -37.8%
22 | COc1ccc(-c2nn3c(-c4ccc(OC)cc4)nnc3c3ccccc23)cc1 | 7.26%

Row | Structure (SMILES) | activity change, negative = inhibition
23 | CC(C)NC(=O)N1CC(=O)N2[C@H](CO)[C@@H](c3ccc(Br)cc3)[C@H]2C1 | 1.46%
24 | CC(C)c1nnc(NC(=O)COC(=O)/C=C/c2ccc([N+](=O)[O-])cc2)s1 | 28.8%
25 | Cc1ccc(OCC(O)CN2CCN(CC(O)COc3ccc(C)cc3Cl)CC2)c(Cl)c1 (configuration not stated) | -4.14%
26 | CCc1cc2c(NC(Cc3ccccc3)C(=O)O)ncnc2s1 (configuration not stated) | 32.8%
27 | COc1cccc(NC(=O)N(Cc2cn(C)c3ccccc23)C2CCCCCC2)c1 | -105% (active)
28 | Cc1cccc(CN2CCN(C3CN(Cc4ccccc4)S(=O)(=O)C3)CC2)c1 (configuration not stated) | -24.1%
29 | COc1cccc(CNc2ncc(-c3ccccc3)n2C)c1 | 34.7%
30 | Cc1ccc(OCC(=O)Nc2ccc(NC(=O)c3cccs3)cc2)c(C)c1 | -90.8% (active)
31 | COC(=O)c1c(NC(=O)CSc2nncs2)sc2c1CCCCC2 | -61.6% (active)
32 | COc1ccccc1C(=O)Nc1c(C(=O)Nc2ccc(C)cc2)oc2ccccc12 | 14.6%
33 | COC(C(=O)Nc1ccc(S(=O)(=O)Nc2ccc(C)c(C)c2)cc1)c1ccccc1 (configuration not stated) | -97.3% (active)
34 | Cc1ccc(-c2noc(CCC(=O)Nc3ccccc3N3CCN(C)CC3)n2)cc1 | -68.8% (active)
35 | CCCc1ccc(-c2c(C)sc(NC(=O)c3ccnn3C)c2C#N)cc1 | -97.3% (active)
36 | O=C(CSc1nnc(-c2cccs2)n1Cc1ccccc1)N1CCc2ccccc2C1 | -10.6%
37 | O=C(CN1c2ccccc2S(=O)(=O)c2ccccc21)Nc1cccc(C(F)(F)F)c1 | 14.4%
38 | CCOc1ccc(CNC(=O)CCc2c(C)nn(-c3ccc(N4CCCCC4)nn3)c2C)cc1 | 17.5%
39 | Cc1cccc(NS(=O)(=O)c2cc(Cl)ccc2Cl)n1 | -15.4%
40 | COc1ccccc1/C=C1\SC(=O)N(CCC(=O)N(C)C2CCS(=O)(=O)C2)C1=O (configuration not stated) | -7.61%
41 | COc1ccccc1N1CCN(CCCNC(=O)c2cnn(-c3ccccc3Cl)c2C2CCN(C(=O)OC(C)(C)C)CC2)CC1 | -12.2%
42 | COc1ccc(-n2nc3c(c2NC(=O)Cc2cccc(C)c2)CS(=O)C3)cc1 (configuration not stated) | 0.139%
43 | Cc1ccc(S(=O)(=O)N(Cc2nc(-c3ccc(Cl)cc3)no2)C2CCCCC2)cc1 | -16.3%
44 | O=C(O)c1ccc(Nc2nc(-c3ccccc3)c3cc(Br)ccc3n2)cc1 | 27.8%

Row | Structure (SMILES) | activity change, negative = inhibition
45 | COc1ccc(/C=C2/C(=O)N(c3ccccc3)N=C2C)c(OC)c1 | 67.9%
46 | CCC(CC)c1nnc(NC(=O)C2=COCCO2)s1 | -1.99%
47 | Cc1ccc(-n2c(SCC(=O)N3CCC(C(=O)O)CC3)nc3ccccc3c2=O)cc1C | 6.85%
48 | CCn1c(-c2cc(OC)ccc2OC)csc1=Nc1c(C)n(C)n(-c2ccccc2)c1=O | -25.8%
49 | Cc1cccc(NC(=O)c2nnn(CC(=O)Nc3ccc(C(C)C)cc3)c2N)c1C | 3.95%
50 | O=C(NN=CC=Cc1ccccc1)C(O)C(O)C(=O)NN=CC=Cc1ccccc1 (configuration not stated) | -99% (active)
51 | CCn1c(=O)c2cc(C(=O)NCCc3ccc(Cl)cc3)sc2c2ccccc21 | -0.35%
52 | COc1ccccc1Nc1cc(C(=O)NCCCN(C)C2CCCCC2)c2ccccc2n1 | -98.1% (active)
53 | CC1CCN(CCCNC(=O)CN2C(=O)CSc3ccc(S(=O)(=O)N4CCCCC4)cc32)CC1 | 16.9% and -5.47%
54 | CCOc1ccc(S(=O)(=O)c2cn(Cc3ccccc3)c3ccc(OCC)cc3c2=O)cc1 | -13.1%
55 | CC1CCc2sc(C(=O)NCC(c3ccco3)N3CCCCC3)cc2C1 (configuration not stated) | -61.7% (active)
56 | CCOc1ccccc1OCCCNCc1ccccc1 | -10.8%
57 | CCOc1ccc(NC(=O)c2cn(C3CCCCC3)c(=O)c3c2c2ccccc2n3C)cc1 | -4.97%
58 | CCCCN1C(N)=NC[C@@H]1CC1CCCCC1 | -18.4%
59 | CCN(C(=O)c1sc2cc(OC)ccc2c1Cl)c1ccccc1 | -99.2% (active)
60 | Cc1ccc(SCC(=O)Nc2ccc3oc(-c4ccccc4F)nc3c2)cc1 | 68.8%
61 | CSCCC(NC(=O)c1ccco1)C(=O)Nc1cc(C)ccn1 (configuration not stated) | 47.1%
62 | Cc1cccc(CN2CCN(C3CN(Cc4cn(Cc5ccccc5F)nn4)S(=O)(=O)C3)CC2)c1 (configuration not stated) | -0.715%
63 | Cc1nn(-c2ccccc2)c2c1C(c1cccc([N+](=O)[O-])c1)N(c1ccccc1)C(=O)N2 (configuration not stated) | -9.36%
64 | Nc1cc(N)nc(SCC(=O)Nc2cccc(S(=O)(=O)N3CCCCC3)c2)n1 | -9.15%
65 | O=C(Cc1ccccc1)Nc1sc2c(c1C(=O)Nc1ccc(Br)cc1)CCC2 | 5.03%
66 | Cc1cc(C)cc(-n2ccnc2SCC(=O)Nc2nc3ccccc3s2)c1 | -5.53%

Row | Structure (SMILES) | activity change, negative = inhibition
67 | c1ccc2c(-c3nn4nnnc4c4ccccc34)cccc2c1 | 49.8%
68 | CCCn1c(N)c(C(=O)CSc2nc3ccccc3c(=O)n2-c2ccc(OC)cc2)c(=O)[nH]c1=O | -29.3%
69 | O=C(NCC(c1ccco1)S(=O)(=O)c1cccs1)c1ccc(F)cc1 (configuration not stated) | 0%
70 | C[C@@H]1NS(=O)(=O)c2cc(Cl)ccc2O[C@@H]1c1ccccc1 | -16.5%
71 | N#Cc1nc(/C=C/c2ccc(F)cc2)oc1NCc1ccc(F)cc1 | -13.8%
72 | O=C(c1cccs1)c1cn(CCOc2ccc(Cl)cc2)c2ccccc12 | -4.55%
73 | O=C(CN1C(=O)CCn2nc(-c3ccccc3)cc21)NCc1ccccc1 | 6.04%
74 | O=C1C=C[C@]23OCCC[C@@]2(CCCO)CCCC3=C1 | -2.29%
75 | CC(=O)c1ccc(S(=O)(=O)N2CCN(C(=O)/C=C/c3ccc4ccccc4n3)CC2)cc1 | -94.7% (active)
76 | O=C(Nc1cccc2c1N(C(=O)c1ccco1)CCC2)c1ccco1 | -39.1%
77 | Cn1c(=O)c2c(ncn2CC(=O)Nc2cccc(C(F)(F)F)c2)n(C)c1=O | 2.82%
78 | CC1=C[C@H]2Cc3cc(C)cc(C)c3S(=O)(=O)[C@@H]2C=C1 | -67.4% (active)
79 | CCc1ccc(NC(=O)c2cnc3c(-c4ccccc4)c(C)nn3c2C)cc1 | -0.863%
80 | CCn1c(SCC(=O)NC2CCCC2)nnc1-c1ccoc1C | -17.9%
81 | CCc1cccc(NC(=O)Cn2nc(CC)n3c(cc4cc(C)ccc43)c2=O)c1 | 18.4%
82 | CC1CN(C(=O)N2CCC(C(=O)NCc3ccco3)CC2)c2cc(Cl)ccc2O1 (configuration not stated) | -3.73%
83 | O=C(CSc1nnc(CNC(=O)c2ccc(F)cc2)o1)Nc1ccc2c(c1)OCO2 | -6.33%
84 | CCOC(=O)c1c(C)[nH]c(CCC(=O)NCCCN2CCN(c3cccc(Cl)c3)CC2)c1C | -37.8%
85 | O=C(Cc1ccc(Cl)cc1)NCCN1CCN(C(=O)Cc2ccc(Cl)cc2)CC1 | -18.4%
86 | CCOC(=O)c1c(-c2ccc(C)cc2C)csc1NC(=O)CSc1nnnn1C | -95.4% (active)
87 | CCCC12CN3CC(CCC)(CN(C1)C3c1c[nH]c3ccc(OC)cc13)C2=O (configuration not stated) | 14%
